The list is not random: actives were taken first. Their share in the collection is about 15%.
Pf growth 48h = inhibits P. falciparum growth in the first generation, 48 h. 310,000 tested, 5.9% active. Potency, µM (top dose mostly 28.7 µM), hits mostly inhibitors. P. falciparum luciferase growth in erythrocytes, 48 h
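Here the parasites carry a stable luciferase gene and grow inside erythrocytes in Albumax-based RPMI medium with compound for one erythrocytic cycle. Activity is scored as loss of luminescent signal.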
Pf growth 96h = P. falciparum growth inhibition at 96 hour, primary screen for plastid delayed-death inhibitors | Potency, µM (top dose mostly 28.7 µM), hits mostly inhibitors | P. falciparum luciferase reporter growth, 96 h | 320,000 tested, 6.9% active
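Two parasite generations (96 h, 37 C, 5% CO2) of compound exposure in infected erythrocytes (0.05% parasitemia, 2% hematocrit). Luciferase-reporter P. falciparum; decreased luminescence indicates inhibited growth, aimed at apicoplast-acting delayed death.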
Sm TGR block = blocks Schistosoma mansoni thioredoxin glutathione reductase. 360,000 tested, 3% active. AID 485364. purified TGR, DTNB reduction, TNB absorbance 405 nm. Potency, µM (top dose mostly 114 µM), most hits filed as inhibitors; note: nearly all actives have a fitted effect of over 60% in size
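Kinetic colorimetric format: TGR-catalysed, NADPH-driven DTNB reduction monitored via TNB absorbance. Enzyme dispensed at 20 nM; compound exposure 15 min at room temperature before reaction start.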
SARS PLP yeast = SARS-CoV PLP inhibition in yeast. Potency, µM (top dose mostly 32.9 µM), usual class: activators. S. cerevisiae expressing SARS-CoV PLpro, growth rescue. 330,000 tested, 0.19% active; calls by dose curve; note: nearly all actives have a fitted effect of over 55% in size
HCMV inh = blocks human cytomegalovirus replication; HFF cells, HCMV-luciferase reporter, 72 h; active compounds read low; activity change, negative = inhibition, % at 57.5 µM; 410,000 tested, 4.5% active; AID 1259415; in the data active = activity change below about -60%; inconclusive = no clear call, values can overlap the other calls; inactive = above about -39%
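Two compound doses tested in HFFs infected with HCMV-luciferase, MOI 1 PFU/cell, 72 h at 37C. Lysate luminescence read with OneGlo; data normalized against buffer-only and 10uM Salinomycin inhibitor controls.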
HCV inh = blocks hepatitis C virus. Huh7.5.1 HCVcc-Cre infection, luciferase reporter, 44 h. Potency, µM (top dose mostly 41.8 µM), actives largely listed as inhibitors. 340,000 tested, 3.4% active
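Reporter virus HCVcc-Cre (~0.5 moi) infects cells exposed to compound; seeding density 1,000 cells/well with 4 h settling beforehand. Luminescence, 15 sec read, taken 44 h post-infection following a 15 min RT substrate incubation.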
Numbers stand for hits; i = inactive; ? = inconclusive; nt = no result given; ! = a repeat was not active; [ ] = another dose, or the depositor's remark. Unless noted, calls come from the whole dose curve; as a rule, active = well fitted curve in the direction sought with a large enough effect; inconclusive = small, poorly fitted or top-dose-only effect, or another doubt; inactive = no such curve, though single readings can be large; an effect the other way counts as inactive or inconclusive.

SMILES	Pf growth 48h	Pf growth 96h	Sm TGR block	SARS PLP yeast	HCMV inh	HCV inh
COc1ccc(OC)c(CNC(=O)CCc2cn(C)c3ccccc23)c1	i	3.7µM	i	i	i	i
C#CCN(C(=O)c1ccc(OC)c(OC2CCN(C(C)C)CC2)c1)C1CCCCC1	i	?	i	i	?	i
CCN1C(=O)[C@@H]2[C@@H](c3ccc(-c4ccc(OC)cc4)cc3)N3CCC[C@@]3(C(=O)OC)[C@@H]2C1=O	9.3µM	12µM	i	i	i	?
CCOc1ccc(NC(=O)NCCn2nnc3cc(S(=O)(=O)N(C)C)ccc32)cc1	nt	nt	i	nt	i	nt
CC(=O)N1CCC2(CC1)OC(=O)C(C)=C2C(=O)NCc1ccc(Cl)cc1	nt	nt	i	nt	?	nt
COc1ccc(C2(C#N)CCC(=O)N2c2ccccc2)cc1 (stereo unspecified)	i	i	i	i	i	i
N=c1c2c(-c3ccccc3)c(-c3ccccc3)n(Cc3ccco3)c2ncn1CCN1CCOCC1	?	i	i	i	i	?
CCOc1ccc2nc(N3CCN(C(=O)c4ccc5c(c4)CCCC5)CC3)sc2c1	nt	nt	i	nt	i	nt
c1ccc(Cn2ncc3c(Nc4ccccc4)ncnc32)cc1	?	i	i	i	i	?
O=C1NC(=S)S/C1=C/c1ccc(N2CCOCC2)o1	i	i	3.55µM	i	nt	?
CCCOc1ccc(Oc2nc(-c3ccncc3)nc3ccccc23)cc1	1.31µM	1.04µM	i	i	i	?
CCCCOC(=O)Nc1cc(Cl)ccc1C	i	nt	i	i	-80.7	i
CCc1noc(C)c1C(=O)Nc1nnc(CC(C)C)s1	i	i	i	i	i	i
CCCC(c1nnnn1CC(=O)OCC)N(Cc1cc2c(C)cc(C)cc2[nH]c1=O)C1CCCC1 (stereo unspecified)	13.1µM	nt	?	i	i	i
[Cl-].[Cl-].[Hg+2]	2.1µM	2.4µM	nt	nt	nt	nt
NS(=O)(=O)c1ccc(Sc2ccc3ccccc3c2)nc1	i	i	i	i	i	i
C[C@H](CO)N1C[C@H](C)[C@@H](CN(C)Cc2ccc(C(=O)Nc3ccccc3N)cc2)Oc2c(NC(=O)C3CCCCC3)cccc2C1=O	nt	nt	nt	i	?	?
O=C(NCCC(F)(F)F)c1cccc2c(-c3ccc(F)c(F)c3)coc12	nt	nt	nt	nt	i	nt
O=C(C[C@@H]1NS(=O)(=O)OC2CCCCC21)c1ccccc1 (stereo partly specified)	i	i	i	i	i	0.282µM
CCOC(=O)C1(CCc2ccccc2)CCN(Cc2cccc3cnccc23)CC1	?	7.38µM	i	i	?	10µM
CN1CCN(C(=O)C2=C[C@@H](c3ccccc3)C[C@@H](OCCCCO)O2)CC1	i	i	40µM	i	i	i
CCOc1ccc(NC(=O)c2ccccc2C(=O)c2ccccc2)cc1OCC	i	?	i	i	i	i
CSc1nc(C)cc(OCC(=O)N/N=C/c2ccccc2O)n1	i	?	i	i	?	6.3µM
CCC1S/C(=N/N=C/c2ccco2)N(Cc2ccc(F)cc2)C1=O (stereo unspecified)	?	?	?	i	i	i
N#C/C(=C\c1ccncc1)c1ccccn1	?	10µM	i	i	-78	?
SMILES	Pf growth 48h	Pf growth 96h	Sm TGR block	SARS PLP yeast	HCMV inh	HCV inh
COc1cccc(OC)c1C(=O)Nc1ccccc1C(=O)N1CCCCCC1	i	i	i	?	i	i
COc1ccc(-c2cc3ccccc3nc2N)cc1OC	i[0.00184 µM]	?	i	i	i	11.2µM
CCN(CC)CCCNC(=O)Cn1c(-c2cccs2)cc2cc(Cl)ccc21	nt	nt	i	nt	i	nt
Cc1cccc(Nc2ccc3nonc3c2[N+](=O)[O-])c1C	i	i	i	i	i	?
CCOC(=O)C1CCCN(C(=O)c2cc(C#N)cs2)CC1 (stereo unspecified)	nt	nt	nt	nt	i	nt
COc1ccc(Cc2n[nH]c(=S)n2-c2cc(C)ccc2C)cc1OC	nt	nt	nt	nt	i	nt
CCC(=O)Nc1cc(C)c(NC(=O)c2ccco2)cn1	i	i	i	i	?	i
Cc1cc(Cl)cc(C)c1OCCNCc1ccccc1	i	?	i	i	i	i
CCOC(=O)c1ccc(OCC2c3cc(OC)c(OC)cc3CCN2C(=O)Cc2ccc(F)cc2)cc1 (stereo unspecified)	nt	nt	i	nt	i	nt
COc1ccc(Nc2cc(C(=O)NCCCN(C)Cc3ccccc3)c3ccccc3n2)c(OC)c1	nt	nt	i	nt	i	nt
CCCCOc1ccc(C(=O)Nc2ccc(CN3CCOCC3)cc2)cc1	?	?	i	i	?	10µM
O=C(CCN1CCN(c2ccccc2)CC1)N/N=C/c1ccc([N+](=O)[O-])o1	?	10µM	32µM	i	i	?
CCN1CCN(Cc2ccc(NC(=O)Nc3ccc(SC)cc3)cc2)CC1	1.7µM	nt	i	i	i	?
Cc1ccc(OCCSc2nc3ccc(NC(=O)c4ccc5c(c4)OCO5)cc3s2)cc1	nt	nt	i	nt	i	nt
O=[N+]([O-])c1c(Nc2ccccc2)ccc2nonc12	i	?	i	i	i	i
CCOc1ccc(CNC(=O)c2ccc(Sc3ccc(C)cc3)c(N)c2)cc1OC	nt	nt	i	nt	-62	nt
C[C@@]12CCC=C[C@H]1[C@H](c1ccc3ccccc3c1)N(Cc1ccccc1)C2=O	?	9.3µM	i	i	i	?
CCCC[C@]12Cc3ccccc3C(O1)c1c(cc(-c3ccccc3)oc1=O)O2	0.43µM	1.5µM	3.2µM	i[6.58 µM]	nt	nt
CCN(CC(=O)NCc1cccs1)C(=O)CCCOc1ccccc1	i	i	i	i	i	i
CCN(CC(=O)Nc1c(F)cccc1F)C(=O)/C=C/c1ccc(Br)s1	i	i	i	i	i	i
COc1ccccc1N1C(=O)CC(N2CCN(c3ccc(F)cc3)CC2)C1=O (stereo unspecified)	i	i	45µM	i	i	i
CCCCOc1ccc(C(=O)N(C)CC(=O)Nc2ccc(C)cc2)cc1	i	i	i	i	i	i
O=C(CCc1ccncc1)NC1CCCc2c1cnn2-c1ccc(F)cc1F (stereo unspecified)	i	?	i	i	-73.2	12.6µM
O=C(Cn1ncc2c3ccccc3n(Cc3ccc(F)cc3)c2c1=O)N1CCN(c2ncccn2)CC1	9.28µM	i	i	i	i	?
COc1ccc(N2CCN(CCCNC(=O)c3cc4sccc4n3C)CC2)cc1	i	nt	i	i	i	12.6µM
O=C(c1ccccc1)c1cccs1	i	i	i	i	?	i
Cc1ccc(NC(=O)CSc2nc(-c3ccco3)cc(C(F)(F)F)n2)cc1	nt	nt	i	nt	?	nt
